The source made the active and inactive calls. Rule for the calls: active = hit-call score of the fitted dose curve at least 0.9, where 1 is the maximum; inactive = score below 0.9.

As usually defined, the AC50 is the concentration giving half of the maximal activity seen.

Holding throughout (conditions): mRNA level, 48 h; actives raise or lower the signal
Read-out in assay [1]: Glutamate-cysteine ligase catalytic (GCLC), GCLC (gene 2729)
Briefly: LTEA_HepaRG_GCLC: Life Technologies and Expression Analysis (LTEA) Assay for Glutamate-cysteine ligase catalytic (GCLC) using HepaRG (AID 2283498). In short, it runs like this:
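Differentiated human HepaRG cells, plated 48 h then switched to serum-free induction medium, were exposed in duplicate for 48 h to 8 half-log concentrations topping at 100 uM in 0.5% DMSO. GCLC mRNA was quantified by qRT-PCR against ACTB, GAPDH and POLR2A.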

Read-out in assay [2]: growth arrest and DNA damage 45 (GADD45G), GADD45G (gene 10912)
Kind of assay: LTEA_HepaRG_GADD45G: Life Technologies and Expression Analysis (LTEA) Assay for growth arrest and DNA damage 45 (GADD45G) using HepaRG (AID 2283499). The method in brief:
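Human hepatic HepaRG line treated 48 h with chemicals (eight concentrations, half-log steps from 100 uM); transcript induction or repression of GADD45G scored by qRT-PCR versus DMSO vehicle.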

Read-out in assay [3]: Glutamate-cysteine ligase regulatory (GCLM), GCLM (gene 2730)
Kind of assay: LTEA_HepaRG_GCLM: Life Technologies and Expression Analysis (LTEA) Assay for Glutamate-cysteine ligase regulatory (GCLM) using HepaRG (AID 2283500). In short, it runs like this: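 Differentiated human HepaRG cells exposed 48 h in serum-free induction medium to 8-point half-log concentrations (top 100 uM, 0.5% DMSO), in duplicate. GCLM mRNA quantified by qRT-PCR, normalized to ACTB, GAPDH, POLR2A; bidirectional fitting versus DMSO.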

Read-out in assay [4]: Glutathione S-transferase M3 (GSTM3), GSTM3 (gene 2947)
Briefly: LTEA_HepaRG_GSTM3: Life Technologies and Expression Analysis (LTEA) Assay for Glutathione S-transferase M3 (GSTM3) using HepaRG (AID 2283501). In short, it runs like this:
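Changes in GSTM3 expression, an oxidative-stress marker, were scored by bidirectional curve fitting against 0.5% DMSO vehicle. Human HepaRG cultures received chemicals for 48 h in duplicate, highest concentration 100 uM with half-log dilutions.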

Read-out in assay [5]: Heat shock 70 kDa protein 1 (HSPA1A), gene 3303
Kind of assay: LTEA_HepaRG_HSPA1A: Life Technologies and Expression Analysis (LTEA) Assay for Heat shock 70 kDa protein 1 (HSPA1A) using HepaRG (AID 2283502). The method in brief:
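Differentiated human HepaRG cells in serum-free induction medium were exposed in duplicate for 48 h to eight concentrations (top 100 uM, half-log steps, 0.5% DMSO). HSPA1A mRNA was quantified by qRT-PCR, normalized to ACTB, GAPDH and POLR2A, and fitted bidirectionally against DMSO.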

Read-out in assay [6]: Hypoxia-inducible factor 1-alpha (Homo sapiens) (UniProt Q16665)
Briefly: LTEA_HepaRG_HIF1A: Life Technologies and Expression Analysis (LTEA) Assay for Hypoxia-inducible factor 1 (HIF1A) Trancription factor using HepaRG (AID 2283503). The method in brief:
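HepaRG, 48 h exposure, 8-pt half-log series from 100 uM, 0.5% DMSO vehicle, duplicates. Readout: HIF1A transcript by qRT-PCR (Fluidigm array), housekeeping-normalised. Bidirectional curve fit vs DMSO baseline.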

Read-out in assay [7]: HGF (gene 3082)
Kind of assay: LTEA_HepaRG_HGF: Life Technologies and Expression Analysis (LTEA) Assay for Hepatocyte Growth Facto (HGF) using HepaRG (AID 2283505). In short, it runs like this: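 Gain or loss of HGF mRNA in human HepaRG liver cells after 48 h chemical exposure; eight concentrations up to 100 uM with 0.5% DMSO vehicle, quantified by TaqMan qRT-PCR.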

Read-out in assay [8]: Insulin Like Growth Factor 1 (IGF1), IGF1 (gene 3479)
Briefly: LTEA_HepaRG_IGF1: Life Technologies and Expression Analysis (LTEA) Assay for Insulin Like Growth Factor 1 (IGF1) using HepaRG (AID 2283506). In short, it runs like this: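 Differentiated human HepaRG cells were dosed for 48 h in serum-free induction medium with 0.5% DMSO, eight half-log concentrations up to 100 uM, in duplicate. IGF1 mRNA was quantified by qRT-PCR normalized to ACTB, GAPDH, POLR2A; bidirectional fitting versus DMSO.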

Read-out in assay [9]: Interleukin 6 (IL6), IL6 (gene 3569)
Briefly: LTEA_HepaRG_IL6: Life Technologies and Expression Analysis (LTEA) Assay for Interleukin 6 (IL6) using HepaRG (AID 2283509). The method in brief: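 Differentiated human HepaRG cells, plated 48 h then switched to serum-free induction medium, were exposed in duplicate for 48 h to eight half-log concentrations up to 100 uM in 0.5% DMSO. IL6 mRNA measured by qRT-PCR, normalized to ACTB/GAPDH/POLR2A.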

Read-out in assay [10]: Interleukin 6 Receptor (IL6R), IL6R (gene 3570)
Kind of assay: LTEA_HepaRG_IL6R: Life Technologies and Expression Analysis (LTEA) Assay for Interleukin 6 Receptor (IL6R) using HepaRG (AID 2283510).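 For AC50: TaqMan qRT-PCR signal normalized to ACTB GAPDH and POLR2A housekeeping genes.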 In short, it runs like this:
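Differentiated human HepaRG cells, plated 48 h then switched to serum-free induction medium, were dosed in duplicate for 48 h at eight half-log concentrations up to 100 uM in 0.5% DMSO. IL6R mRNA quantified by qRT-PCR, normalized to ACTB/GAPDH/POLR2A; bidirectional fit versus DMSO.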

Read-out in assay [11]: Potassium channel subfamily K member 1 (KCNK1), KCNK1 (gene 3775)
Briefly: LTEA_HepaRG_KCNK1: Life Technologies and Expression Analysis (LTEA) Assay for Potassium channel subfamily K member 1 (KCNK1) using HepaRG (AID 2283511). In short, it runs like this:
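Differentiated human HepaRG cells in serum-free induction medium were exposed in duplicate for 48 h to 8 half-log concentrations up to 100 uM in 0.5% DMSO. KCNK1 mRNA was measured by TaqMan qRT-PCR, normalized to ACTB, GAPDH and POLR2A, and fitted bidirectionally versus DMSO.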

Read-out in assay [12]: Keratin 19 (KRT19), KRT19 (gene 3880)
Kind of assay: LTEA_HepaRG_KRT19: Life Technologies and Expression Analysis (LTEA) Assay for Keratin 19 (KRT19) using HepaRG (AID 2283512). The method in brief: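 Gene-expression endpoint in the human liver line HepaRG after 48 h exposure to up to 100 uM test chemical with 0.5% DMSO vehicle; KRT19 mRNA by qRT-PCR, analyzed bidirectionally versus DMSO.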

Read-out in assay [13]: JUN Transcription Factor, JUN (gene 3725)
Kind of assay: LTEA_HepaRG_JUN: Life Technologies and Expression Analysis (LTEA) Assay for JUN Transcription Factor using HepaRG (AID 2283513). In short, it runs like this: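 Differentiated HepaRG cells were exposed to chemicals for 48 h in serum-free induction medium, 8 concentrations from 100 uM in half-log steps, 0.5% DMSO vehicle, in duplicate. JUN mRNA was quantified by TaqMan qRT-PCR, normalized to ACTB, GAPDH, POLR2A.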

Read-out in assay [14]: Lipase C (LIPC), LIPC (gene 3990)
Briefly: LTEA_HepaRG_LIPC: Life Technologies and Expression Analysis (LTEA) Assay for Lipase C (LIPC) using HepaRG (AID 2283514). In short, it runs like this:
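Differentiated human HepaRG cells in serum-free induction medium were exposed in duplicate for 48 h to eight concentrations (top 100 uM, half-log steps, 0.5% DMSO). LIPC mRNA was quantified by TaqMan qRT-PCR, normalized to ACTB, GAPDH and POLR2A, with bidirectional fitting versus DMSO.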

Read-out in assay [15]: Lipoprotein lipase (LPL), LPL (gene 4023)
Kind of assay: LTEA_HepaRG_LPL: Life Technologies and Expression Analysis (LTEA) Assay for Lipoprotein lipase (LPL) using HepaRG (AID 2283515). The method in brief:
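Differentiated human HepaRG cells in serum-free induction medium were exposed in duplicate for 48 h to eight half-log concentrations (top 100 uM) in 0.5% DMSO. LPL mRNA was quantified by TaqMan qRT-PCR, normalized to ACTB, GAPDH and POLR2A.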

Read-out in assay [16]: MicroRNA 122 (MIR122), gene 406906
Kind of assay: LTEA_HepaRG_MIR122: Life Technologies and Expression Analysis (LTEA) Assay for MicroRNA 122 (MIR122) using HepaRG (AID 2283516). Note: the transcript read is the microRNA miR-122. In short, it runs like this:
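Differentiated human HepaRG cells were exposed 48 h in serum-free induction medium to eight half-log concentrations (top 100 uM, 0.5% DMSO). Transcript level was measured by TaqMan qRT-PCR, normalized to ACTB, GAPDH and POLR2A, and fitted bidirectionally versus DMSO.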

Read-out in assay [17]: matrix metalloproteinase-10 (MMP10), MMP10 (gene 4319)
Briefly: LTEA_HepaRG_MMP10: Life Technologies and Expression Analysis (LTEA) Assay for matrix metalloproteinase-10 (MMP10) using HepaRG (AID 2283517). In short, it runs like this:
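HepaRG, collagen I, ~100,000 cells/well; serum-free induction medium; 48 h exposure, duplicate, 8-pt half-log to 100 uM, 0.5% DMSO. Readout: TaqMan qRT-PCR, normalized to ACTB/GAPDH/POLR2A; bidirectional fit vs DMSO.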

Read-out in assay [18]: 3-Hydroxy-3-Methylglutaryl-CoA Synthase 2 (HMGCS2), HMGCS2 (gene 3158)
Kind of assay: LTEA_HepaRG_HMGCS2: Life Technologies and Expression Analysis (LTEA) Assay for 3-Hydroxy-3-Methylglutaryl-CoA Synthase 2 (HMGCS2) using HepaRG (AID 2283504). The method in brief:
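Expression of HMGCS2 in human HepaRG liver cells is measured by qRT-PCR 48 h after dosing (highest 100 uM, half-log series, 0.5% DMSO). Values come from bidirectional concentration-response fitting with DMSO as baseline.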

Read-out in assay [19]: Insulin-like growth factor-binding protein 1 (IGFBP1), IGFBP1 (gene 3484)
Briefly: LTEA_HepaRG_IGFBP1: Life Technologies and Expression Analysis (LTEA) Assay for Insulin-like growth factor-binding protein 1 (IGFBP1) using HepaRG (AID 2283508). The method in brief: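 mRNA induction or loss was quantified by qRT-PCR after 48 h chemical exposure of human HepaRG cells, with 0.5% DMSO as vehicle and baseline. Concentration-response over eight points up to 100 uM.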

Read-out in assay [20]: Intercellular Adhesion Molecule 1 (ICAM1), ICAM1 (gene 3383)
Kind of assay: LTEA_HepaRG_ICAM1: Life Technologies and Expression Analysis (LTEA) Assay for Intercellular Adhesion Molecule 1 (ICAM1) using HepaRG (AID 2283507). The method in brief:
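Gain or loss of transcript in HepaRG hepatic cells is quantified by qRT-PCR after 48 h chemical exposure (up to 100 uM, half-log steps), with DMSO as baseline.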

Sequence of Hypoxia-inducible factor 1-alpha (Homo sapiens) (Q16665 whole entry, looked up): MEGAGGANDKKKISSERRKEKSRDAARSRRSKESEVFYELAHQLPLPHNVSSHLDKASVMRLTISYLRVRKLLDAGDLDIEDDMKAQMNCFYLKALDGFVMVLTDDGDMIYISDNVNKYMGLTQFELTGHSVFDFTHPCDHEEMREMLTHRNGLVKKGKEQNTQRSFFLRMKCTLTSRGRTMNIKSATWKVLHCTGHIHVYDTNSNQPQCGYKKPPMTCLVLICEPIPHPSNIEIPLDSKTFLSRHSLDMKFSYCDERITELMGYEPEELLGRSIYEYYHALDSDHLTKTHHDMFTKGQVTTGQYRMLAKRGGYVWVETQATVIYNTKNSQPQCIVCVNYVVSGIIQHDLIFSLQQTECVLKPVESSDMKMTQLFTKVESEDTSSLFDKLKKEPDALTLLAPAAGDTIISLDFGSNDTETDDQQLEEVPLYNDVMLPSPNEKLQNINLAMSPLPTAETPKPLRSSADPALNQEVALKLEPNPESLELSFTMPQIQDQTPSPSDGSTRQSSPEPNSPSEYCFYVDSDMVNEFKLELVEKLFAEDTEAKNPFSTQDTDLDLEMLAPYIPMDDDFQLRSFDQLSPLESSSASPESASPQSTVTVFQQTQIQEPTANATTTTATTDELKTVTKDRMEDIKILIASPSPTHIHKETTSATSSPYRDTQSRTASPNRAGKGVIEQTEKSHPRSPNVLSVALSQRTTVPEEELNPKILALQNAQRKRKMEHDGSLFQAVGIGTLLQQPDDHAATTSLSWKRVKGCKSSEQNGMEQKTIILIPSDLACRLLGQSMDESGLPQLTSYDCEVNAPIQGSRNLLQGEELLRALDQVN

`C=CCc1ccc(OC)c(OC)c1`: the call in assay [1], in [2], in assay [3], in assay [4], in assay [5] and in assay [6] was inactive. Moreover, the molecule was called inactive in [7], in [8], in assay [9], in [10], in assay [11] and in assay [12]. In addition, the molecule was called inactive in assay [13], in assay [14], in assay [15], in [16] and in assay [17].
In the case of `O=C1OC(c2ccc(O)cc2)(c2ccc(O)cc2)c2ccccc21`, the AC50 in assay [1] was 32 µM (active); in [4], 50 µM (active); in assay [5] it was 50 µM (active); in assay [18] it was 67.6 µM (active); in [7] it was 79.4 µM (active); in assay [10], 50 µM (active). Further, the AC50 is 77.4 µM (active) in assay [14], 72.5 µM (active) in assay [15] and 50 µM (active) in [16]. Further, the result in assay [2], in assay [3], in assay [8], in [19], in assay [9] and in assay [11] was inactive. Moreover, the molecule was called inactive in [12], in [13] and in assay [17].
`CCCCCCCCCCCCCCOS(=O)(=O)O`: the molecule was called inactive in assay [1], in assay [2], in assay [3], in assay [4], in assay [5] and in assay [6]. Moreover, the molecule was classed as inactive in [7], in assay [9], in [10], in assay [11], in [12] and in assay [13]. The result in [14], in assay [15] and in [16] was inactive. Besides, in assay [8], the AC50 was 24.6 µM (active).
Take `Nc1nc(Cl)nc2c1ncn2[C@H]1C[C@H](O)[C@@H](CO)O1`: the AC50 in [1] is 1.24 µM (active); in [2] it was 5.75 µM (active); in [18] it was 1.49 µM (active); in [8] it was 2.39 µM (active); in assay [19] it was 4.82 µM (active); in assay [9] it was 16.1 µM (active). For the same molecule, the AC50 was 0.603 µM (active) in assay [10]; 1.36 µM (active) in assay [11]; 1.03 µM (active) in [14]; 1.03 µM (active) in assay [15]; 1.55 µM (active) in assay [16]; 1.72 µM (active) in assay [17]. For the same molecule, the result in [3], in assay [4], in assay [5], in [20] and in assay [12] was inactive.
